Rows were chosen to be rich in hits. Some 2% of all compounds tested hit in one or more screens of this group.
Granule exo inh = blocks lytic granule exocytosis; TALL-104 LAMP-1 surface exposure, flow cytometry; cells stimulated with thapsigargin and PMA; inhibition, % at 10 µM; hit rate 0.66% among 360,000; AID 651702;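 active means inhibition above about 55%, limit read from the data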
TLR4-MyD88 BLA = blocks binding of human TLR4 to MyD88; O00206+Q99836; HeLa CL3-4 TLR4/MyD88 BLA complementation, FRET ratio; inhibition, % at 8.4 µM; hit rate 0.18% among 200,000; AID 861; in the data active means inhibition above about 25%;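 further: 0% = vehicle and 100% = reference inhibitor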
ABHD5 PLIN5 PPI = blocks binding of human ABHD5 to perilipin-5. hit rate 0.78% among 360,000. Q00G26+Q8WTS1. Split G. princeps luciferase complementation, luminescence, 4 h. inhibition, % at 4 µM;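 active means inhibition above the mean inhibition across every tested compound plus 3 SD, cut at about 22% in these data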;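 further: 0% = DMSO only wells and the 100% control is not disclosed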
Target sequence (Q00G26 whole entry, looked up): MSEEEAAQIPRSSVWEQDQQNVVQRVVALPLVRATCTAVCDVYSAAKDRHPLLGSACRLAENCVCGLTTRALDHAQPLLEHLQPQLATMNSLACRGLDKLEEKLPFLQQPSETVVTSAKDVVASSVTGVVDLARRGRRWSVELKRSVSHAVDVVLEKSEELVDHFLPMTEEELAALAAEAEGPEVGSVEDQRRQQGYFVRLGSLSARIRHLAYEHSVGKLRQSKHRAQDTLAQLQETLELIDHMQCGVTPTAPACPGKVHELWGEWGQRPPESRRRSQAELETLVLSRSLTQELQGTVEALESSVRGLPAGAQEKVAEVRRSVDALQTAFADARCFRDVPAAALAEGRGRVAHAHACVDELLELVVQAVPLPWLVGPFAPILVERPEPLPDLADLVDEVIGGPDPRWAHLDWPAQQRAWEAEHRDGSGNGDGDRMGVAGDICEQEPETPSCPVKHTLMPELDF
Target sequence (Q8WTS1 whole entry, looked up): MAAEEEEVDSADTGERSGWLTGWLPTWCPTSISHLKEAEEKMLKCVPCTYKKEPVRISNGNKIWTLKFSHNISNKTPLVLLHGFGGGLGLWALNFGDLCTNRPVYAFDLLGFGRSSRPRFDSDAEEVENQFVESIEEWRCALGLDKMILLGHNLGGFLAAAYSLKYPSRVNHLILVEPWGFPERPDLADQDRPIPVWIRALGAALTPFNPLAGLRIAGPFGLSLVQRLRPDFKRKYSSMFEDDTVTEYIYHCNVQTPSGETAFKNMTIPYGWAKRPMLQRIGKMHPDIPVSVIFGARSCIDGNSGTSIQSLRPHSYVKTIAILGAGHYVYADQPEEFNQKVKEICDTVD
NOD2-RIPK2 inh = inhibitors of human NOD2-RIPK2 interaction. O43353. CHO BLA complementation NOD2-RIPK2, CCF4 ratio. inhibition, % at 4.98 µM. hit rate 0.38% among 360,000. AID 624267; in the data active means inhibition above about 21%;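 further: 0% = vehicle only and 100% = reference blocker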
B2AR ag = activates human beta-2 adrenergic receptor causing internalization; Am2.2-beta2AR cells, FAP receptor internalization, flow cytometry; response, % (concentration not given with the values); hit rate 0.43% among 340,000; AID 504454;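 active means response above a set limit, near 3 SD of response in nonfluorescent compounds, cut at about 42% in these data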
TLR9-MyD88 block = inhibitors of human TLR9-MyD88 binding; Q9NR96+Q99836; CHO BLA complementation TLR9-MyD88, CCF4 FRET ratio; inhibition, % at 4.98 µM; hit rate 0.21% among 340,000; AID 504734;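 active means inhibition above the mean over all tested compounds plus 3 SD, cut at about 21% in these data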;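 further: 0% = DMSO only wells and 100% = clavulanate BLA inhibitor control wells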
B2AR ag CP1 = activates human beta-2 adrenergic receptor. shares compounds with B2AR ag. Am2.2-beta2AR cells, FAP surface receptor, flow cytometry; stronger effect = lower value. percent response (surface receptor), % at 10 µM. hit rate 25% among 1,100. AID 540358;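 active means surface receptor percent response at or below 58%, roughly 3 SD from nonfluorescent compounds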
B2AR FAP counter = flagged in Am2.2 fluorescence counterscreen for beta-2AR agonists; AID 588765; shares compounds with B2AR ag; Am2.2 cells, FAP fluorogen flow cytometry; stronger effect = lower value; 1,100 tested, under 10 active; calls only at 10 µM;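 active means percent response below a set limit in fluorescence channel 1 and below 50% in channel 8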
* marks the source's active call; other numbers are inactive results; i = inactive; / = not tested or not shown.

SMILES	Granule exo inh	TLR4-MyD88 BLA	ABHD5 PLIN5 PPI	NOD2-RIPK2 inh	B2AR ag	TLR9-MyD88 block	B2AR ag CP1	B2AR FAP counter
O=C(Nc1cccc(Cl)c1)Nc1sccc1-c1nc2ccccc2s1	8	/	-6	4	66*	/	116	i
O=C(c1ccc(S(=O)(=O)NCc2ccco2)cc1)N1CCCC1	1	5	-1	-6	0	9	/	/
CN(C)Cc1cn(CC[C@@H]2CC[C@@H](NC(=O)Nc3ccccc3F)[C@@H](CO)O2)nn1	-8	/	-5	7	/	/	/	/
CN(CCOc1ccc(-c2ccn(S(=O)(=O)c3cccc4ccccc34)n2)cc1)c1ccccn1	2	4	2	12	76*	12	39*	i
COCc1nnc(NC(=O)C(C)C)s1	4	-4	-10	4	53*	2	95	i
CCOC(=O)C1(C)C=C(Nc2ccc(OC)cc2)C(=O)N1c1ccc(OC)cc1 (configuration not stated)	-6	-8	2	2	-7	4	/	/
COc1ccc2cc(C3CC=C(COC(C)=O)CN3S(=O)(=O)c3ccccc3[N+](=O)[O-])n(C(=O)OC(C)(C)C)c2c1 (configuration not stated)	-8	/	5	-9	/	/	/	/
COc1ccc(/C=N/n2cnc3c([nH]c4ccc(F)cc43)c2=O)cc1CSc1ccccn1	-3	/	3	-10	58*	-6	79	i
CCC(C)(C)NC(=O)C(c1ccc(OC)cc1)N(Cc1ccccc1)C(=O)CCC(=O)Nc1cc(C)on1 (configuration not stated)	4	/	0	-1	62*	-5	109	i
Cc1cc(N2CCN(C(C(=O)NC3CCCC3)C(C)(C)C)CC2)c2ccccc2n1 (configuration not stated)	-1	/	0	-6	/	/	/	/
CC(=O)c1cccc(NC(=O)COc2ccc(S(=O)(=O)N3CCCCC3)cc2)c1	-1	-1	-4	-7	2	-6	113	i
N/C(=N\OC(=O)/C=C/c1ccccc1)c1ccccn1	3	-10	0	-9	-6	-7	/	/
CCOC(=O)c1ccc(S(=O)(=O)N2CCN(C3CC(=O)N(c4ccc(OC)cc4)C3=O)CC2)cc1 (configuration not stated)	13	/	-5	-2	52*	-3	106	i
O=S(=O)(c1cnc(Cl)c(Cl)c1)N1CCc2ccccc21	-5	/	3	-5	4	-4	/	/
O=C(Nc1ccc(Nc2ccncc2)cc1)c1ccc(Nc2ccnc3ccc([N+](=O)[O-])cc23)cc1	-42	/	-5	-1	69*	-6	82	i
O=C(NCc1ccccc1)C1c2ccccc2OCC(=O)N1Cc1ccccc1 (configuration not stated)	-11	/	-1	0	/	/	/	/
Cc1nc2cc(OC3(C)CCN(Cc4ccc(OC(F)(F)F)cc4)C3)ccc2s1 (configuration not stated)	-3	/	0	-9	/	/	/	/
COC(=O)c1cc([N+](=O)[O-])c(-n2cncn2)c([N+](=O)[O-])c1	3	10	6	0	50*	-1	34*	i
CN(C(=O)c1ccc(NC(=O)Cc2cccc(NC(=O)C3CCN(C(=O)C4CC4)CC3)c2)cc1)C1CC1	-2	/	2	2	-6	-3	117	i
CCCN(C)C1CN(Cc2cn(Cc3ccc(C)cc3)nn2)S(=O)(=O)C1 (configuration not stated)	-5	/	-5	-6	/	/	/	/
COc1cc2c(cc1NC(=O)CSc1nnc(Cc3cccs3)n1C)oc1ccccc12	16	-1	7	0	-2	2	/	/
CCOc1cc(/C=C2\SC(N)=NC2=O)ccc1O	9	/	11	-6	11	4	/	/
CCOC(=O)C1=C(C)NC(C)=C(C(=O)OCC)C1c1cccc([N+](=O)[O-])c1	-1	/	-7	-7	/	8	/	/
